Active and inactive are the calls of the source.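 Rule for the calls: active = visually confirmed hit in the image check and inhibition above 20%; inconclusive = visually confirmed hit but inhibition not above 20%; inactive = no visual hit in the image check.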

A short description of this experiment: endothelial E-selectin expression blockers – imaging, HUVEC, immunofluorescence, MLSMR starter and 10KST1 sets, primary screen (AID 487).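 For inhibition: signal is fraction of cell area covered by stained E-selectin grains.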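 For nuclei count: 100% = median nuclei count of all wells on the same plate.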 Particulars: HUVEC TNFalpha-induced E-selectin immunofluorescence imaging, at 2 µM; inhibition: stronger effect = higher value; nuclei count: measured here: cell number, toxicity.
One may read the inhibition as the drop in the measured response relative to a control, in per cent. As for `COCCCNc1nc(-c2ccncc2)nc2ccccc12`, the inhibition is -227% (inactive) and the nuclei count came to 126%.
Taken in the same sequence, the figures for `CCOC(=O)c1cc2c(=O)n3ccccc3nc2n(Cc2ccccc2Cl)c1=N` were -3.3% (inactive) and 161%.
Consider `COc1ccc(N/C=C(\C#N)c2nc3ccccc3n2C)c(OC)c1`, for which the nuclei count was found to be 138% and the inhibition is -18% (inactive).
Taken in the same sequence, the figures for `Cc1c(C)c2cc(Cl)c(O)c(CN3CCN(C)CC3)c2oc1=O` were 179% and -104% (inactive).
In the case of `Cc1cc(N2C(=O)C(=O)/C(=C(/O)c3ccccc3)C2c2cccc(Br)c2)no1` (stereo not drawn), the nuclei count was found to be 93.2% and the inhibition was -43.8% (inactive).
As for `CC1=CC(c2ccccc2)n2nc(N3C(=O)C4CC=CCC4C3=O)nc2N1` (stereo not drawn), the nuclei count was 153% and the inhibition is -63.7% (inactive).
The like results for `O=c1[nH]c(-c2ccccn2)nc2ccccc12` were, in that order, 126% and -102% (inactive).
The like results for `COc1ccccc1N(Cc1cc2cccc(C)c2[nH]c1=O)C(=O)C(C)C` were, in that order, 171% and -118% (inactive).
With `COc1ccc(NCc2cc3ccccc3[nH]c2=O)cc1`, the inhibition is -69.8% (inactive) and the nuclei count was found to be 90%.
With `CN1CCN(Cc2c(O)ccc3c(-c4ccccc4)cc(=O)oc23)CC1`, the inhibition is -97.7% (inactive) and the nuclei count was found to be 124%.
Taken in the same sequence, the figures for `COc1ccc(/C(O)=C2/C(=O)C(=O)N(CCN3CCOCC3)C2c2ccccn2)cc1OC` (stereo not drawn) were -125% (inactive) and 158%.
Taken in the same sequence, the figures for `CC12CCC(C(=O)N(CCC#N)CCC#N)(CC1=O)C2(C)C` (stereo not drawn) were -9% (inactive) and 92.1%.
Consider `Cc1cccc(C)c1N1C(=O)C2ON(c3ccccc3)C(c3ccncc3)C2C1=O` (stereo not drawn), for which the inhibition was -151% (inactive) and the nuclei count turned out to be 141%.
In the case of `CCCc1cc(=O)oc2c(CN3CCN(C)CC3)c(O)c(Cl)cc12`, the nuclei count is 163% and the inhibition is 4.8% (inactive).

The record behind these values is PubChem BioAssay.
